# Experimental data from publication PMC7862700, “An all-to-all approach to the identification of sequence-specific readers for epigenetic DNA modifications on cytosine”.
# Legend:
# Assay in all cases: DAPPL (digital affinity profiling via proximity ligation, sequencing); 10 mM Tris-HCl pH 7.5, 50 mM NaCl, 1 mM DTT, 4% glycerol, room temperature, 30 min; GST-TFs on glutathione beads, 16-mer random dsDNA library, 0.1% formaldehyde crosslink after washing; high values mean tight binding
# FLI1 = biological target: T1, FLI1 (Homo sapiens, UniProt Q01543 1-452); details: protein: recombinant; tags: N-terminal GST; dsDNA, one strand shown
# T1 sequence: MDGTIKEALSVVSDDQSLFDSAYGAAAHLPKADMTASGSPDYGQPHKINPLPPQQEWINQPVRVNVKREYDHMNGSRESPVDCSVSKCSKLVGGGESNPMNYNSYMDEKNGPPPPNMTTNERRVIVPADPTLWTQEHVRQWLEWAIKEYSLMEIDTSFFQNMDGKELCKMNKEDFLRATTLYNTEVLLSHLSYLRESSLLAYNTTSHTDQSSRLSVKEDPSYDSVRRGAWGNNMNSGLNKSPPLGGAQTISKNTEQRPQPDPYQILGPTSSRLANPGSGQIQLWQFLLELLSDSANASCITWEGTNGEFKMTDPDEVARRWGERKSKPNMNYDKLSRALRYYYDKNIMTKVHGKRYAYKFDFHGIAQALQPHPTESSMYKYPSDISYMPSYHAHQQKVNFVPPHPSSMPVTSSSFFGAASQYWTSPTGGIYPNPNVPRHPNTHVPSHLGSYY
# Summary of the method: (§1)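 Human transcription factors were made in yeast as GST fusions, captured on glutathione beads and barcoded with DNA. With a tag-only sample included, the pool was incubated with 200 nmole of a random double-stranded 16-mer DNA library in Tris/NaCl/DTT/glycerol buffer at room temperature for 30 min, then crosslinked with 0.1% formaldehyde after washing, ligated by proximity, amplified and sequenced. For binding signal, each hexamer's read frequency for a factor is divided by its frequency for the tag-only sample.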
# ELK1 = biological target: T2, ELK1 (Homo sapiens, UniProt P19419 1-428); details: protein: recombinant; tags: N-terminal GST; dsDNA, one strand shown
# T2 sequence: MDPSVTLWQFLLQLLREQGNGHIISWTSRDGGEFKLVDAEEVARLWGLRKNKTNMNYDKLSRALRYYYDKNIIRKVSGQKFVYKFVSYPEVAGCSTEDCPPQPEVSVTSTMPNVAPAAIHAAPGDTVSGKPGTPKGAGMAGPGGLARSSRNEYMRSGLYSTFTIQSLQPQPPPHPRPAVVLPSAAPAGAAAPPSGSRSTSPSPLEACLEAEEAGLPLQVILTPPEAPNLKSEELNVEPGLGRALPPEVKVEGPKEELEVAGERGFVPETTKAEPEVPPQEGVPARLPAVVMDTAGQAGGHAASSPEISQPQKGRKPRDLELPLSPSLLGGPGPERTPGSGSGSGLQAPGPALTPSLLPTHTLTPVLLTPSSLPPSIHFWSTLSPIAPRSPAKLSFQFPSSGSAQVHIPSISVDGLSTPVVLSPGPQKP
# Summary of the method: as §1
# GABPA = biological target: T3, GABPA (Homo sapiens, UniProt Q06546 1-454); details: protein: recombinant; tags: N-terminal GST; dsDNA, one strand shown
# T3 sequence: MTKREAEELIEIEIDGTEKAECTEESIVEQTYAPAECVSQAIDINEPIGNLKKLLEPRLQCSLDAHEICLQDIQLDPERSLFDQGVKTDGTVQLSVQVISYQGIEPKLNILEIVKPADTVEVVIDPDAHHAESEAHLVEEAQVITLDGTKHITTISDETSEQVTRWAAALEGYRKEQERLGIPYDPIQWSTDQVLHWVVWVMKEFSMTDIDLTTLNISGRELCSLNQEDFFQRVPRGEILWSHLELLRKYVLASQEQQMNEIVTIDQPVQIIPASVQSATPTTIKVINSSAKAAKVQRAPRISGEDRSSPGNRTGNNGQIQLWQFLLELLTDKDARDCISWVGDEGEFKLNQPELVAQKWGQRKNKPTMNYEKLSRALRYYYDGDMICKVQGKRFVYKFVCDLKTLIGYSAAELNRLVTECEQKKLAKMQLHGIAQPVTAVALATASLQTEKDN
# Summary of the method: as §1
# ERG = biological target: T4, ERG (Homo sapiens, UniProt P11308 1-479); details: protein: recombinant; tags: N-terminal GST; dsDNA, one strand shown
# T4 sequence: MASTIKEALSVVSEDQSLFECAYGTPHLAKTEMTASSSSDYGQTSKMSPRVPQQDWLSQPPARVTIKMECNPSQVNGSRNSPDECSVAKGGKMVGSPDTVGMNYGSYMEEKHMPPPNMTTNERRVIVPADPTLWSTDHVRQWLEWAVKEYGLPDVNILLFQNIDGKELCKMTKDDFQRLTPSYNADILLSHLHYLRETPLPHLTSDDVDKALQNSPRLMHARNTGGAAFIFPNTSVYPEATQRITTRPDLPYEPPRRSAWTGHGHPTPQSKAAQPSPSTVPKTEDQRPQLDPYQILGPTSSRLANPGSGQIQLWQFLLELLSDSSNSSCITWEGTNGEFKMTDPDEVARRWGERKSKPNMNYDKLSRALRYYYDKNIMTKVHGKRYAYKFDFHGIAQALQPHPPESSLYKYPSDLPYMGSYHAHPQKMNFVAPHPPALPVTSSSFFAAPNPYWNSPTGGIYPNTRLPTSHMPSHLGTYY
# Summary of the method: as §1
# ELF1 = ELF1 (Homo sapiens, UniProt P32519 1-619); details: protein: recombinant; tags: N-terminal GST; dsDNA, one strand shown
# Summary of the method: as §1
# EHF = biological target: T5, EHF (Homo sapiens, UniProt Q9NZC4 1-300); details: protein: recombinant; tags: N-terminal GST; dsDNA, one strand shown
# T5 sequence: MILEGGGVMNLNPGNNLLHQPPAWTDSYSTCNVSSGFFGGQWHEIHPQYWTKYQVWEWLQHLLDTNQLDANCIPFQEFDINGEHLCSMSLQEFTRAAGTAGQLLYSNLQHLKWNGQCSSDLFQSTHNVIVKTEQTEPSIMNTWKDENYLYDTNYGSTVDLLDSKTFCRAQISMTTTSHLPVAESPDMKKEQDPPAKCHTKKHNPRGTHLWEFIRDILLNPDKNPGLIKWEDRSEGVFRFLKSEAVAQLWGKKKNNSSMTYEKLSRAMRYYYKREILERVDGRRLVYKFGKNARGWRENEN
# Summary of the method: as §1
# SPI1 = SPI1 (Homo sapiens, UniProt P17947 1-270); details: protein: recombinant; tags: N-terminal GST; dsDNA, one strand shown
# Summary of the method: as §1
# SPIB = SPIB (Homo sapiens, UniProt Q01892 1-262); details: protein: recombinant; tags: N-terminal GST; dsDNA, one strand shown
# Summary of the method: as §1
# ELK3 = biological target: T6, ELK3 (Homo sapiens, UniProt P41970 1-407); details: protein: recombinant; tags: N-terminal GST; dsDNA, one strand shown
# T6 sequence: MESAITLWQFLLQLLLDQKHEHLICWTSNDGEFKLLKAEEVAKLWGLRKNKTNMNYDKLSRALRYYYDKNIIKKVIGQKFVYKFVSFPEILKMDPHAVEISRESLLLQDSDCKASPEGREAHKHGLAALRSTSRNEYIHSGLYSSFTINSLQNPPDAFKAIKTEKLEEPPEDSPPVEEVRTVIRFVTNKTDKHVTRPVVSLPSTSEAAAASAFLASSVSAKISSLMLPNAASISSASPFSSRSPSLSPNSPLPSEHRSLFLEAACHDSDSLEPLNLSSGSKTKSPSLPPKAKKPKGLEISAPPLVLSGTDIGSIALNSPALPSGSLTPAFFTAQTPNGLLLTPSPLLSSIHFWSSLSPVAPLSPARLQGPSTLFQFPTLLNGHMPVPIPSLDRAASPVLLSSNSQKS
# Summary of the method: as §1
# FEV = biological target: T7, FEV (Homo sapiens, UniProt Q99581 1-238); details: protein: recombinant; tags: N-terminal GST; dsDNA, one strand shown
# T7 sequence: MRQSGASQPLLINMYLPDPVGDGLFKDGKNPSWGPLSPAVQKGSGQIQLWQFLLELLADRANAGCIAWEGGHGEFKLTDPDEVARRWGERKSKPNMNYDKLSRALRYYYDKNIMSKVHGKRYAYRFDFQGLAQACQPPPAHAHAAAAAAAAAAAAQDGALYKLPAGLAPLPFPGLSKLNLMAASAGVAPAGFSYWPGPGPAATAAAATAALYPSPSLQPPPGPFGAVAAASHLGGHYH
# Summary of the method: as §1
# ETV5 = ETV5 (Homo sapiens, UniProt P41161 1-510); details: protein: recombinant; tags: N-terminal GST; dsDNA, one strand shown
# Summary of the method: as §1
# HSF1 = HSF1 (Homo sapiens, UniProt Q00613 1-529); details: protein: recombinant; tags: N-terminal GST; chain copies: 3; dsDNA, one strand shown
# Summary of the method: as §1
# SPIC = biological target: T8, SPIC (Homo sapiens, UniProt Q8N5J4 1-248); details: protein: recombinant; tags: N-terminal GST; dsDNA, one strand shown
# T8 sequence: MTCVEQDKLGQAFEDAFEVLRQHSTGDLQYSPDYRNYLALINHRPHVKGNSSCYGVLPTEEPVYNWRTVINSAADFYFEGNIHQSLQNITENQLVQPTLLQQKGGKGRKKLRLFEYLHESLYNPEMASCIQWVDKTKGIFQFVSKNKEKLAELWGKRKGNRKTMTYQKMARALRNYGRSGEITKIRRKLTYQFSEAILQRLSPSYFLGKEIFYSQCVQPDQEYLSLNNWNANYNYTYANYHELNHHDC
# Summary of the method: as §1
# ELF4 = ELF4 (Homo sapiens, UniProt Q99607 1-663); details: protein: recombinant; tags: N-terminal GST; dsDNA, one strand shown
# Summary of the method: as §1
# ELK4 = biological target: T9, ELK4 (Homo sapiens, UniProt P28324-2 1-405); details: protein: recombinant; tags: N-terminal GST; dsDNA, one strand shown
# T9 sequence: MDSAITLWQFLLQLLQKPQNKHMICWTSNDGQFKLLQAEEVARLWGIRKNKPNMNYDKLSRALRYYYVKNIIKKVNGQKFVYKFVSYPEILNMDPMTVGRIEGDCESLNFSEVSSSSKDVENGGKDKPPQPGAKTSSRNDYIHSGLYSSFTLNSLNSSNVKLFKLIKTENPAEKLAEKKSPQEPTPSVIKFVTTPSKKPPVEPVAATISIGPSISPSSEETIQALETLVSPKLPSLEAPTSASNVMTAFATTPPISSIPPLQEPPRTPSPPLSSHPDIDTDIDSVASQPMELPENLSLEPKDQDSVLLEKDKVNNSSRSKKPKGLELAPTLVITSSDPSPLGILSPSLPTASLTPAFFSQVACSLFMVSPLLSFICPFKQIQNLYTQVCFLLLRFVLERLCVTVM
# Summary of the method: as §1
# ETV2 = biological target: T10, ETV2 (Homo sapiens, UniProt O00321 1-342); details: protein: recombinant; tags: N-terminal GST; dsDNA, one strand shown
# T10 sequence: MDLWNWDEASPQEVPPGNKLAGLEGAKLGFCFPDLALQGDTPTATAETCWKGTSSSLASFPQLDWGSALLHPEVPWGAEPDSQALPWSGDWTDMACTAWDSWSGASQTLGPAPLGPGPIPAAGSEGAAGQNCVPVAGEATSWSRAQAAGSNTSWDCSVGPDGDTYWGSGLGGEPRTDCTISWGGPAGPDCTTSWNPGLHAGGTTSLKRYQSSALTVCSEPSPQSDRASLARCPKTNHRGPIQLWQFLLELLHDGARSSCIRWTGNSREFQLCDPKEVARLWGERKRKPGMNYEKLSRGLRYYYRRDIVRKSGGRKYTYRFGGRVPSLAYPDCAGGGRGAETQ
# Summary of the method: as §1
# ELF3 = biological target: T11, ELF3 (Homo sapiens, UniProt P78545 1-371); details: protein: recombinant; tags: N-terminal GST; dsDNA, one strand shown
# T11 sequence: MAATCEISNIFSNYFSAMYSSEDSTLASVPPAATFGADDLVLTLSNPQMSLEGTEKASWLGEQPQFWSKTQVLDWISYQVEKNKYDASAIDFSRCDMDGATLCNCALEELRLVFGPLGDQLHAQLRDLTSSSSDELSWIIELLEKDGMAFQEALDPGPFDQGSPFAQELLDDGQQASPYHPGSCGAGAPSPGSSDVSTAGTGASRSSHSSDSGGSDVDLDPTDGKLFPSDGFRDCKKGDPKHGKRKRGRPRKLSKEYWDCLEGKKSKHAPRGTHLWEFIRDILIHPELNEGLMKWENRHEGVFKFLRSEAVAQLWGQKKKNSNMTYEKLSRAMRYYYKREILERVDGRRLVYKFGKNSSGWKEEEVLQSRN
# Summary of the method: as §1
# CRX = CRX (Homo sapiens, UniProt O43186 1-299); details: protein: recombinant; tags: N-terminal GST; dsDNA, one strand shown
# Summary of the method: as §1
# ETV1 = ETV1 (Homo sapiens, UniProt P50549 1-477); details: protein: recombinant; tags: N-terminal GST; dsDNA, one strand shown
# Summary of the method: as §1
# Sequence of ELF1 (P32519 whole entry): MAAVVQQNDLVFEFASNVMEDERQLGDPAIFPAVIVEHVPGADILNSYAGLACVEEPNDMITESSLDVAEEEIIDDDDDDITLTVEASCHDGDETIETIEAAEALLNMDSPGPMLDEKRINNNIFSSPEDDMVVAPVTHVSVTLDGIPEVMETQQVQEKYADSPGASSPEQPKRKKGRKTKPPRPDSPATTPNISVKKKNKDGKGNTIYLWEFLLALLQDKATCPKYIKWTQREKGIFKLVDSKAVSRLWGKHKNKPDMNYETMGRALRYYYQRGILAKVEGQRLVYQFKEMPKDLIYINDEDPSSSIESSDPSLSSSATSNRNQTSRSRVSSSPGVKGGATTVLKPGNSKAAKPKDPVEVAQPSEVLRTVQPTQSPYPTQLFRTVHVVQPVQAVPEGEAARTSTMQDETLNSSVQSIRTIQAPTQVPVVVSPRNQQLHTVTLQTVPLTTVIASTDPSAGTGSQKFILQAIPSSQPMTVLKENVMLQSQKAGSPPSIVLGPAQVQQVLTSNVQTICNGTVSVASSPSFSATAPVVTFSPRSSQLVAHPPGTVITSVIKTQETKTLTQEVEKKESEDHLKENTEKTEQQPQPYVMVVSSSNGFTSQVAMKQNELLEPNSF
# Sequence of ELF4 (Q99607 whole entry): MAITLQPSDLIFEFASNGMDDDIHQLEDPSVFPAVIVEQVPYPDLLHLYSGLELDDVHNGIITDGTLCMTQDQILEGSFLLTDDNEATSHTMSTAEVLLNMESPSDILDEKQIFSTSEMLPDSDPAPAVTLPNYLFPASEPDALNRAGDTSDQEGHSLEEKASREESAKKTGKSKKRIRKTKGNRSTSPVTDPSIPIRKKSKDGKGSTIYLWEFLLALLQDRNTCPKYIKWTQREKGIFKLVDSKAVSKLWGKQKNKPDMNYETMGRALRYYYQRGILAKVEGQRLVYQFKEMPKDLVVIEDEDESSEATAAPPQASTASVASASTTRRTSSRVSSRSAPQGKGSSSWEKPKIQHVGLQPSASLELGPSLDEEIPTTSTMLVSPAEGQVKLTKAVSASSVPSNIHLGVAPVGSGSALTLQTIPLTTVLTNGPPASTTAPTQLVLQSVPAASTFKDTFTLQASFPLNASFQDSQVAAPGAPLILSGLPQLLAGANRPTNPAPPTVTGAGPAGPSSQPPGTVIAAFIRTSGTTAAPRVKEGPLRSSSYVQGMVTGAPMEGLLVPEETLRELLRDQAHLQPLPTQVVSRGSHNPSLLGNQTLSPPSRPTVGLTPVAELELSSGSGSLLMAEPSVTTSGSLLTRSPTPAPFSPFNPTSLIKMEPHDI
# Sequence of SPIB (Q01892 whole entry): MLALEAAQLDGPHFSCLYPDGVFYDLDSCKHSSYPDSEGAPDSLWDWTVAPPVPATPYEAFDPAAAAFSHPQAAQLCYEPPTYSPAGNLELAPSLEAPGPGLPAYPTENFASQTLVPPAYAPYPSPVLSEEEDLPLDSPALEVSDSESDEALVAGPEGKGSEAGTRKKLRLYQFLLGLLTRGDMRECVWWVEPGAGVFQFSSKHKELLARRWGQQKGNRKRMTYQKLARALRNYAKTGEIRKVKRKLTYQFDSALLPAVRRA
# Sequence of CRX (O43186 whole entry): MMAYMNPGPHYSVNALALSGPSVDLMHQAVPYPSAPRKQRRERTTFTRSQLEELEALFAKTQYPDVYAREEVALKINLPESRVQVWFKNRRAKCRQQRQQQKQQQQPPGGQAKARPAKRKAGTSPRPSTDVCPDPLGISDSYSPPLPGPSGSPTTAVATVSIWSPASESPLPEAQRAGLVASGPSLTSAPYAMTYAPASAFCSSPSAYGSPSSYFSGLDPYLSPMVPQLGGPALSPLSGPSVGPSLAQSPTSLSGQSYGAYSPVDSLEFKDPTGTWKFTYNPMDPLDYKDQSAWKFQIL
# Sequence of ETV1 (P50549 whole entry): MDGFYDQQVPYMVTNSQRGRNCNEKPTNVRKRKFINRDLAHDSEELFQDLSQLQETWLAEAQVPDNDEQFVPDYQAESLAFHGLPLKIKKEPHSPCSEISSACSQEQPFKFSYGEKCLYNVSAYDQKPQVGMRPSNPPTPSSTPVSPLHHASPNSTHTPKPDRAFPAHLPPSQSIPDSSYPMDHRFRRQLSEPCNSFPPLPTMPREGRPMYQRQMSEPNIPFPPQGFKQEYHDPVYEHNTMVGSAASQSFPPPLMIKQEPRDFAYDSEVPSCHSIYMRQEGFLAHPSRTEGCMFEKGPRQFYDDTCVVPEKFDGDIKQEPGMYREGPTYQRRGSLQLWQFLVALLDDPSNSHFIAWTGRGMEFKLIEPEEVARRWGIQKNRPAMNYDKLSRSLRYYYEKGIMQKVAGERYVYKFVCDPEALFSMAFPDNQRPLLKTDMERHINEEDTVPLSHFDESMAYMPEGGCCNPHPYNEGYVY
# Sequence of ETV5 (P41161 whole entry): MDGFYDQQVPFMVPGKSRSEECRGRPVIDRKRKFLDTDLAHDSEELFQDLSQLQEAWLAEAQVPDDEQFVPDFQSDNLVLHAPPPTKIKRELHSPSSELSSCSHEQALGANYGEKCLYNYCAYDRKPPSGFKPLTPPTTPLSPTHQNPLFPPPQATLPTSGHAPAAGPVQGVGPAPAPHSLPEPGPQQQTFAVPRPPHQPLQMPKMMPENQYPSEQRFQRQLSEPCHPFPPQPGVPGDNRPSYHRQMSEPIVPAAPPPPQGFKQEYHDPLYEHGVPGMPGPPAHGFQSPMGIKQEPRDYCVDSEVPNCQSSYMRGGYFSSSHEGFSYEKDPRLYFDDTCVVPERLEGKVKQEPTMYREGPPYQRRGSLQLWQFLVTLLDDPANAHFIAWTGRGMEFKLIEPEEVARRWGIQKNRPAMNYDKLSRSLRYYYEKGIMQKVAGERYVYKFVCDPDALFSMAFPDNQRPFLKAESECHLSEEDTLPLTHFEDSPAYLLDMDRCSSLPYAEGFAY
# Sequence of HSF1 (Q00613 whole entry): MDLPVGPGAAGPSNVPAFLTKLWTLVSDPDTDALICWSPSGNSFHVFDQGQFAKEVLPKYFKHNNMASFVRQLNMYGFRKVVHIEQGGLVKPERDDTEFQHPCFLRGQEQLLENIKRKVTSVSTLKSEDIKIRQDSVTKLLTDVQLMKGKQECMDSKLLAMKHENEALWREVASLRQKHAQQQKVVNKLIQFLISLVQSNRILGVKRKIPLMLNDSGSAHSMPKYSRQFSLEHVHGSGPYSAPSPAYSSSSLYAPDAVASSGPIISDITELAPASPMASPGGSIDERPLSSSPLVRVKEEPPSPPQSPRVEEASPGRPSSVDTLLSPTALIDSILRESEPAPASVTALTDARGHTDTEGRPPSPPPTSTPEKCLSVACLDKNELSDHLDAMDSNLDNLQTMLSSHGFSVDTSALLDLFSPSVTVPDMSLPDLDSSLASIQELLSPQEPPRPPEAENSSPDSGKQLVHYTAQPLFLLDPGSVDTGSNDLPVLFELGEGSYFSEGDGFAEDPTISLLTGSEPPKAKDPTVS
sequence,measurement,setting,value
GCCGAT,binding signal,FLI1,"1.14 fold enrichment (6-mer frequency, TF over GST control)"
same,binding signal,ELK1,"1.09 fold enrichment (6-mer frequency, TF over GST control)"
same,binding signal,GABPA,"1.21 fold enrichment (6-mer frequency, TF over GST control)"
same,binding signal,ERG,"1.03 fold enrichment (6-mer frequency, TF over GST control)"
same,binding signal,ELF1,"1.03 fold enrichment (6-mer frequency, TF over GST control)"
same,binding signal,EHF,"1.01 fold enrichment (6-mer frequency, TF over GST control)"
same,binding signal,SPI1,"1.12 fold enrichment (6-mer frequency, TF over GST control)"
same,binding signal,SPIB,"1.07 fold enrichment (6-mer frequency, TF over GST control)"
same,binding signal,ELK3,"1.08 fold enrichment (6-mer frequency, TF over GST control)"
same,binding signal,FEV,"1.11 fold enrichment (6-mer frequency, TF over GST control)"
same,binding signal,ETV5,"1.11 fold enrichment (6-mer frequency, TF over GST control)"
same,binding signal,HSF1,"1.13 fold enrichment (6-mer frequency, TF over GST control)"
same,binding signal,SPIC,"1.03 fold enrichment (6-mer frequency, TF over GST control)"
same,binding signal,ELF4,"1.16 fold enrichment (6-mer frequency, TF over GST control)"
same,binding signal,ELK4,"1.13 fold enrichment (6-mer frequency, TF over GST control)"
same,binding signal,ETV2,"1.13 fold enrichment (6-mer frequency, TF over GST control)"
same,binding signal,ELF3,"1.02 fold enrichment (6-mer frequency, TF over GST control)"
same,binding signal,CRX,"1.46 fold enrichment (6-mer frequency, TF over GST control)"
same,binding signal,ETV1,"1.07 fold enrichment (6-mer frequency, TF over GST control)"
